Experiments:
POU1 (OCT1 POU domain) = POU1 (OCT1 POU domain) (human, UniProt P14859 260-458); assay: EMSA-SELEX-seq; no BOB1; 20 mM Tris-HCl pH 7.6, 140 mM NaCl, 10% glycerol, 0.5 mM EDTA, 0.05% Triton X-100, 0.1 mg/mL BSA, 0.1 mg/mL poly(dI-dC), 5 mM DTT, room temperature, 20 min; high values mean tight binding; conditions: protein: recombinant; dsDNA, one strand shown
In short: (§1)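 Binding preference means the percentage of sequenced 8-mers matching a motif pattern. Tagged POU-domain proteins (30 ng), expressed in E. coli BL21, purified under denaturing conditions and renatured, were mixed with 300 ng of a PCR-amplified double-stranded random 35-nt library, with or without 28 ng coactivator protein, for 20 min at RT in 20 μL Tris–HCl pH 7.6 binding buffer. Selection was repeated over four rounds of excising complex bands from native 6% PAGE, eluting and PCR amplification, followed by Illumina sequencing.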

POU2 (OCT2 POU domain) = target: T1, POU2 (OCT2 POU domain) (human, UniProt P09086 175-386); assay: as above; conditions: protein: recombinant; dsDNA, one strand shown
T1 sequence: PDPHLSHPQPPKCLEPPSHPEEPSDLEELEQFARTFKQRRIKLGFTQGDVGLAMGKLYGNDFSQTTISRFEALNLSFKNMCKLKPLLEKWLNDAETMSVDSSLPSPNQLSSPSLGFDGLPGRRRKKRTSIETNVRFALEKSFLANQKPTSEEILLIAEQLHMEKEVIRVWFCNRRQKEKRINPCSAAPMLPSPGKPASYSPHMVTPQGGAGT
In short: as §1

[1] = target: POU1 (OCT1 POU domain);BOB1 (OBF1, OCA-B) (human;human, UniProt P14859;Q16633 260-458;1-256, |); assay: EMSA-SELEX-seq; with BOB1 (ternary complex band); 20 mM Tris-HCl pH 7.6, 140 mM NaCl, 10% glycerol, 0.5 mM EDTA, 0.05% Triton X-100, 0.1 mg/mL BSA, 0.1 mg/mL poly(dI-dC), 5 mM DTT, room temperature, 20 min; high values mean tight binding; conditions: protein: recombinant;recombinant; copies: 1;1; dsDNA, one strand shown
In short: as §1

[2] = target: T2, POU2 (OCT2 POU domain);BOB1 (OBF1, OCA-B) (human;human, UniProt P09086;Q16633 175-386;1-256, |); assay: as above; conditions: protein: recombinant;recombinant; copies: 1;1; dsDNA, one strand shown
T2 sequence 1: T1 sequence
T2 sequence 2: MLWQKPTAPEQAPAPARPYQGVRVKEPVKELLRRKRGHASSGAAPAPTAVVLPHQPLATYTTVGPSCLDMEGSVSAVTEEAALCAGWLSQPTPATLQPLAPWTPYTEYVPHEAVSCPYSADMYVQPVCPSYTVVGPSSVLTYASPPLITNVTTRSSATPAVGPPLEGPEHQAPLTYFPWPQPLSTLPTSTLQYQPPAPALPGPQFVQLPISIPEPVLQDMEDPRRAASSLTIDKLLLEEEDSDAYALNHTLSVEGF
In short: as §1

Sequence of POU1 (OCT1 POU domain) (P14859 260-458): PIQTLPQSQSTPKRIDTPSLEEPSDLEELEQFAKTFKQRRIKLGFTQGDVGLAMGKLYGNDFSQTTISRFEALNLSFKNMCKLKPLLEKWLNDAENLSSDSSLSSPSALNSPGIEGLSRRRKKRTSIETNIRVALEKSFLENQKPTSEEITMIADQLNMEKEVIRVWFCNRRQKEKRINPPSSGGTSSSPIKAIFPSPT

| Sequence | binding signal (POU1 (OCT1 POU domain)) | binding signal (POU2 (OCT2 POU domain)) | binding signal [1] | binding signal [2] |
| --- | --- | --- | --- | --- |
| ACCATAAC | 0.032 % of ANNNNAAN 8-mers | 0.0213 % of ANNNNAAN 8-mers | 0.014 % of ANNNNAAN 8-mers | 0.0198 % of ANNNNAAN 8-mers |
| ACCTAAAG | 0.0145 % of ANNNNAAN 8-mers | 0.0173 % of ANNNNAAN 8-mers | 0.0219 % of ANNNNAAN 8-mers | 0.0223 % of ANNNNAAN 8-mers |
| ATATCAAT | 0.117 % of ANNNNAAN 8-mers | 0.139 % of ANNNNAAN 8-mers | 0.0804 % of ANNNNAAN 8-mers | 0.0776 % of ANNNNAAN 8-mers |
| ACAGAAAT | 0.0568 % of ANNNNAAN 8-mers | 0.0633 % of ANNNNAAN 8-mers | 0.0472 % of ANNNNAAN 8-mers | 0.0504 % of ANNNNAAN 8-mers |
| ATACGAAC | 0.0343 % of ANNNNAAN 8-mers | 0.0345 % of ANNNNAAN 8-mers | 0.032 % of ANNNNAAN 8-mers | 0.0347 % of ANNNNAAN 8-mers |
| ATCATAAA | 0.0736 % of ANNNNAAN 8-mers | 0.0944 % of ANNNNAAN 8-mers | 0.0425 % of ANNNNAAN 8-mers | 0.0586 % of ANNNNAAN 8-mers |
| AGGCAAAA | 0.236 % of ANNNNAAN 8-mers | 0.136 % of ANNNNAAN 8-mers | 0.454 % of ANNNNAAN 8-mers | 0.204 % of ANNNNAAN 8-mers |
| AGGATAAT | 0.168 % of ANNNNAAN 8-mers | 0.209 % of ANNNNAAN 8-mers | 0.0952 % of ANNNNAAN 8-mers | 0.106 % of ANNNNAAN 8-mers |
| ATACGAAA | 0.0698 % of ANNNNAAN 8-mers | 0.0777 % of ANNNNAAN 8-mers | 0.0698 % of ANNNNAAN 8-mers | 0.0693 % of ANNNNAAN 8-mers |
| AGACGAAC | 0.0202 % of ANNNNAAN 8-mers | 0.0236 % of ANNNNAAN 8-mers | 0.0137 % of ANNNNAAN 8-mers | 0.0182 % of ANNNNAAN 8-mers |
| ACTGGAAG | 0.021 % of ANNNNAAN 8-mers | 0.027 % of ANNNNAAN 8-mers | 0.0211 % of ANNNNAAN 8-mers | 0.0314 % of ANNNNAAN 8-mers |
| ATGGGAAA | 0.098 % of ANNNNAAN 8-mers | 0.1 % of ANNNNAAN 8-mers | 0.118 % of ANNNNAAN 8-mers | 0.0784 % of ANNNNAAN 8-mers |
| AGCTGAAC | 0.0156 % of ANNNNAAN 8-mers | 0.0196 % of ANNNNAAN 8-mers | 0.0176 % of ANNNNAAN 8-mers | 0.019 % of ANNNNAAN 8-mers |
| AAGTGAAT | 0.105 % of ANNNNAAN 8-mers | 0.123 % of ANNNNAAN 8-mers | 0.0796 % of ANNNNAAN 8-mers | 0.0669 % of ANNNNAAN 8-mers |
| AATGAAAT | 0.139 % of ANNNNAAN 8-mers | 0.157 % of ANNNNAAN 8-mers | 0.14 % of ANNNNAAN 8-mers | 0.121 % of ANNNNAAN 8-mers |
| ATGATAAT | 0.513 % of ANNNNAAN 8-mers | 0.582 % of ANNNNAAN 8-mers | 0.138 % of ANNNNAAN 8-mers | 0.135 % of ANNNNAAN 8-mers |
| AGGACAAC | 0.0198 % of ANNNNAAN 8-mers | 0.0305 % of ANNNNAAN 8-mers | 0.0187 % of ANNNNAAN 8-mers | 0.0206 % of ANNNNAAN 8-mers |
| AGTCAAAT | 0.566 % of ANNNNAAN 8-mers | 0.367 % of ANNNNAAN 8-mers | 1.18 % of ANNNNAAN 8-mers | 1.04 % of ANNNNAAN 8-mers |
| AAGTGAAG | 0.0381 % of ANNNNAAN 8-mers | 0.0409 % of ANNNNAAN 8-mers | 0.0386 % of ANNNNAAN 8-mers | 0.0454 % of ANNNNAAN 8-mers |
| ACTAGAAG | 0.0229 % of ANNNNAAN 8-mers | 0.0316 % of ANNNNAAN 8-mers | 0.03 % of ANNNNAAN 8-mers | 0.0231 % of ANNNNAAN 8-mers |
| AGAGAAAT | 0.0679 % of ANNNNAAN 8-mers | 0.0708 % of ANNNNAAN 8-mers | 0.0753 % of ANNNNAAN 8-mers | 0.0784 % of ANNNNAAN 8-mers |
| AAAATAAA | 0.153 % of ANNNNAAN 8-mers | 0.16 % of ANNNNAAN 8-mers | 0.148 % of ANNNNAAN 8-mers | 0.105 % of ANNNNAAN 8-mers |
| AAAGAAAG | 0.0679 % of ANNNNAAN 8-mers | 0.0719 % of ANNNNAAN 8-mers | 0.08 % of ANNNNAAN 8-mers | 0.0619 % of ANNNNAAN 8-mers |
| AAAGGAAA | 0.103 % of ANNNNAAN 8-mers | 0.0903 % of ANNNNAAN 8-mers | 0.144 % of ANNNNAAN 8-mers | 0.0933 % of ANNNNAAN 8-mers |
| AAGAAAAA | 0.0934 % of ANNNNAAN 8-mers | 0.0921 % of ANNNNAAN 8-mers | 0.105 % of ANNNNAAN 8-mers | 0.0669 % of ANNNNAAN 8-mers |
| AATCGAAA | 0.0622 % of ANNNNAAN 8-mers | 0.0512 % of ANNNNAAN 8-mers | 0.0613 % of ANNNNAAN 8-mers | 0.0438 % of ANNNNAAN 8-mers |
| ATCTTAAC | 0.0351 % of ANNNNAAN 8-mers | 0.0449 % of ANNNNAAN 8-mers | 0.0402 % of ANNNNAAN 8-mers | 0.0512 % of ANNNNAAN 8-mers |
| ACGGAAAT | 0.087 % of ANNNNAAN 8-mers | 0.099 % of ANNNNAAN 8-mers | 0.142 % of ANNNNAAN 8-mers | 0.0792 % of ANNNNAAN 8-mers |
| ATTCAAAC | 0.153 % of ANNNNAAN 8-mers | 0.15 % of ANNNNAAN 8-mers | 0.199 % of ANNNNAAN 8-mers | 0.125 % of ANNNNAAN 8-mers |
| ATAGCAAG | 0.032 % of ANNNNAAN 8-mers | 0.0363 % of ANNNNAAN 8-mers | 0.0394 % of ANNNNAAN 8-mers | 0.0454 % of ANNNNAAN 8-mers |

Source: paper PMC10812921, “Transcriptional Coactivator BOB1 (OBF1, OCA-B) Modulates the Specificity of DNA Recognition by the POU-Domain Factors OCT1 and OCT2 in a Monomeric Configuration”
